Assay results: PubChem BioAssay AID1159580 (chemical genetic matrix, 2015)
In all, about 5,500 compounds went through this assay and about 2,000 (36%) were called active. Inconclusive results (about 18%) are left out. The list shows a part of the results. A number with no mark means an inactive call. Cut-off read from the data, not from the text of the source: active = normalized growth mostly below about 0.91 (no sharp cut-off); inconclusive = no clear call, values can overlap the other calls; inactive = mostly above about 0.92.

Assay: chemical genetic growth profiling, strain panel (AID 1159580);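 note: tested at 20 µM; growth read once vehicle control cultures reached saturation at 30 °C; 1 = growth at the plate median or of vehicle wells; lower values mean less growth of the strain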
Conditions: growth OD
[1] = S. cerevisiae deletion strains, locus YHR030C, strain SLT2, active compounds read low
[2] = S. cerevisiae deletion strains, locus YHR079C, strain IRE1, active compounds read low
[3] = S. cerevisiae deletion strains, locus YJL095W, strain BCK1, active compounds read low
[4] = S. cerevisiae deletion strains, locus YJR066W, strain TOR1, active compounds read low
[5] = S. cerevisiae deletion strains, locus YLR113W, strain HOG1, active compounds read low
[6] = S. cerevisiae deletion strains, locus YNL183C, strain NPR1, active compounds read low
[7] = S. cerevisiae deletion strains, locus YOR231W, strain MKK1, active compounds read low
[8] = S. cerevisiae deletion strains, locus YPL256C, strain CLN2, active compounds read low
[9] = S. cerevisiae deletion strains, locus YDL101C, strain DUN1, active compounds read low

`O=C(Nc1ccccc1)OCC(CN1CCCCC1)OC(=O)Nc1ccccc1` (stereo unspecified) showed a normalized growth [1] of 1, a normalized growth [2] of 1.03 and a normalized growth [3] of 1. For the same compound, the normalized growth [4] was 0.925, the normalized growth [5] was 1.01 and the normalized growth [6] was 0.949. For the same compound, the normalized growth [7] was 1.01 and the normalized growth [8] was 0.988.

With `N/C(=N/OC(=O)Nc1ccccc1)c1ccc(C2SCCS2)cc1` the normalized growth (S. cerevisiae deletion strains, locus YAL013W, strain DEP1, active compounds read low) was 0.889 (active), the normalized growth (S. cerevisiae deletion strains, locus YBR229C, strain ROT2, active compounds read low) was 0.892 (active) and the normalized growth [9] was 0.753 (active). The normalized growth (S. cerevisiae deletion strains, locus YDL134C, strain PPH21, active compounds read low) was 0.972, the normalized growth (S. cerevisiae deletion strains, locus YDR150W, strain NUM1, active compounds read low) was 0.851 and the normalized growth (S. cerevisiae deletion strains, locus YEL061C, strain CIN8, active compounds read low) was 0.833 (active). For the same compound, the normalized growth (S. cerevisiae deletion strains, locus YGR078C, strain PAC10, active compounds read low) was 0.879 (active), the normalized growth (S. cerevisiae deletion strains, locus YGR229C, strain SMI1, active compounds read low) was 1.01 and the normalized growth [1] was 0.343 (active). The normalized growth (S. cerevisiae deletion strains, locus YHR087W, strain rtc3, active compounds read low) was 0.829 (active), the normalized growth (S. cerevisiae deletion strains, locus YJR043C, strain POL32, active compounds read low) was 0.89 (active) and the normalized growth (S. cerevisiae deletion strains, locus YJR075W, strain HOC1, active compounds read low) was 0.772 (active). The normalized growth (S. cerevisiae deletion strains, locus YKL190W, strain CNB1, active compounds read low) was 0.924 (active), the normalized growth (S. cerevisiae deletion strains, locus YLR039C, strain RIC1, active compounds read low) was 0.767 (active) and the normalized growth (S. cerevisiae deletion strains, locus YLR085C, strain ARP6, active compounds read low) was 0.39 (active). For the same compound, the normalized growth (S. cerevisiae deletion strains, locus YLR262C, strain YPT6, active compounds read low) was 0.759 (active), the normalized growth (S. cerevisiae deletion strains, locus YML094W, strain GIM5, active compounds read low) was 0.801 (active) and the normalized growth (S. cerevisiae deletion strains, locus YMR219W, strain ESC1, active compounds read low) was 0.884 (active). The normalized growth (S. cerevisiae deletion strains, locus YMR263W, strain SAP30, active compounds read low) was 0.87 (active), the normalized growth (S. cerevisiae deletion strains, locus YMR307W, strain GAS1, active compounds read low) was 0.557 (active) and the normalized growth (S. cerevisiae deletion strains, locus YNL153C, strain GIM3, active compounds read low) was 0.652 (active). For the same compound, the normalized growth (S. cerevisiae deletion strains, locus YNL298W, strain CLA4 (second series), active compounds read low) was 0.797 (active), the normalized growth (S. cerevisiae deletion strains, locus YNL322C, strain KRE1, active compounds read low) was 0.991 and the normalized growth (S. cerevisiae deletion strains, locus YNR030W, strain Alg12, active compounds read low) was 0.81 (active). The normalized growth (S. cerevisiae deletion strains, locus YPL055C, strain LGE1, active compounds read low) was 0.694 (active), the normalized growth (S. cerevisiae deletion strains, locus YPR135W, strain CTF4, active compounds read low) was 0.436 (active) and the normalized growth (S. cerevisiae strains, strain wild type, active compounds read low) was 0.988.

Work on `N/C(=N/O)c1ccc(Oc2ccc(C3SCCS3)cc2)c([N+](=O)[O-])c1` yielded a normalized growth (S. cerevisiae deletion strains, locus YAR019C, strain CDC15, active compounds read low) of 1.01, a normalized growth (S. cerevisiae deletion strains, locus YBL105C, strain PKC1, active compounds read low) of 0.992 and a normalized growth (S. cerevisiae deletion strains, locus YBR135W, strain CKS1, active compounds read low) of 0.979. It also gave a normalized growth (S. cerevisiae deletion strains, locus YBR136W, strain MEC1, active compounds read low) of 1.01, a normalized growth (S. cerevisiae deletion strains, locus YBR160W, strain CDC28, active compounds read low) of 0.997 and a normalized growth (S. cerevisiae deletion strains, locus YDL017W, strain CDC7, active compounds read low) of 0.992. It also gave a normalized growth (S. cerevisiae deletion strains, locus YDL028C, strain MPS1, active compounds read low) of 1.01, a normalized growth [9] of 0.991 and a normalized growth (S. cerevisiae deletion strains, locus YDL108W, strain KIN28, active compounds read low) of 0.99. It also gave a normalized growth (S. cerevisiae deletion strains, locus YDL132W, strain cdc53, active compounds read low) of 0.973, a normalized growth (S. cerevisiae deletion strains, locus YDL214C, strain PRR2, active compounds read low) of 0.992 and a normalized growth (S. cerevisiae deletion strains, locus YDR052C, strain DBF4, active compounds read low) of 0.992. The normalized growth (S. cerevisiae deletion strains, locus YDR054C, strain cdc34, active compounds read low) was 0.988, the normalized growth (S. cerevisiae deletion strains, locus YDR226W, strain ADK1, active compounds read low) was 0.998 and the normalized growth (S. cerevisiae deletion strains, locus YDR477W, strain SNF1, active compounds read low) was 1.01. It also gave a normalized growth (S. cerevisiae deletion strains, locus YER123W, strain YCK3, active compounds read low) of 1.01, a normalized growth (S. cerevisiae deletion strains, locus YER133W, strain GLC7, active compounds read low) of 0.994 and a normalized growth (S. cerevisiae deletion strains, locus YFL009W, strain cdc4, active compounds read low) of 0.992. It also gave a normalized growth (S. cerevisiae deletion strains, locus YFL029C, strain CAK1, active compounds read low) of 1, a normalized growth (S. cerevisiae deletion strains, locus YFR003C, strain YPI1, active compounds read low) of 0.985 and a normalized growth (S. cerevisiae deletion strains, locus YFR019W, strain FAB1, active compounds read low) of 1.02. It also gave a normalized growth (S. cerevisiae deletion strains, locus YFR028C, strain CDC14, active compounds read low) of 1, a normalized growth (S. cerevisiae deletion strains, locus YGR040W, strain KSS1, active compounds read low) of 1 and a normalized growth (S. cerevisiae deletion strains, locus YGR052W, strain FMP48, active compounds read low) of 1.07. It also gave a normalized growth (S. cerevisiae deletion strains, locus YGR092W, strain DBF2, active compounds read low) of 0.993, a normalized growth [1] of 0.874 and a normalized growth [2] of 1.06. It also gave a normalized growth (S. cerevisiae deletion strains, locus YHR082C, strain KSP1, active compounds read low) of 1.12, a normalized growth (S. cerevisiae deletion strains, locus YHR205W, strain SCH9, active compounds read low) of 1.01 and a normalized growth (S. cerevisiae deletion strains, locus YIL147C, strain SLN1, active compounds read low) of 0.996. The normalized growth [3] was 1.01, the normalized growth (S. cerevisiae deletion strains, locus YJL128C, strain PBS2, active compounds read low) was 0.93 and the normalized growth (S. cerevisiae deletion strains, locus YJL157C, strain FAR1, active compounds read low) was 1.01. For the same compound, the normalized growth (S. cerevisiae deletion strains, locus YJR016C, strain ILV3, active compounds read low) was 0.993, the normalized growth (S. cerevisiae deletion strains, locus YJR066W, strain TOR1 (second series), active compounds read low) was 1.01 and the normalized growth [4] was 1.02. It also gave a normalized growth (S. cerevisiae deletion strains, locus YKL048C, strain ELM1, active compounds read low) of 0.988, a normalized growth (S. cerevisiae deletion strains, locus YKL067W, strain YNK1, active compounds read low) of 0.981 and a normalized growth (S. cerevisiae deletion strains, locus YKL101W, strain HSL1, active compounds read low) of 0.986. The normalized growth (S. cerevisiae deletion strains, locus YKL193C, strain SDS22, active compounds read low) was 0.979, the normalized growth (S. cerevisiae deletion strains, locus YKL203C, strain TOR2, active compounds read low) was 1.11 and the normalized growth [5] was 1.02. The normalized growth (S. cerevisiae deletion strains, locus YLR133W, strain CKI1, active compounds read low) was 1.01, the normalized growth (S. cerevisiae deletion strains, locus YLR403W, strain SFP1, active compounds read low) was 1.05 and the normalized growth (S. cerevisiae deletion strains, locus YML070W, strain DAK1, active compounds read low) was 1.01. It also gave a normalized growth (S. cerevisiae deletion strains, locus YMR001C, strain CDC5, active compounds read low) of 1, a normalized growth (S. cerevisiae deletion strains, locus YMR205C, strain PFK2 (second series), active compounds read low) of 0.994 and a normalized growth (S. cerevisiae deletion strains, locus YMR277W, strain FCP1, active compounds read low) of 0.995. For the same compound, the normalized growth (S. cerevisiae deletion strains, locus YNL006W, strain LST8, active compounds read low) was 0.988, the normalized growth (S. cerevisiae deletion strains, locus YNL020C, strain ARK1, active compounds read low) was 1.03 and the normalized growth (S. cerevisiae deletion strains, locus YNL161W, strain CBK1, active compounds read low) was 0.981. It also gave a normalized growth [6] of 1.08, a normalized growth (S. cerevisiae deletion strains, locus YNL207W, strain RIO2, active compounds read low) of 0.984 and a normalized growth (S. cerevisiae deletion strains, locus YNL222W, strain SSU72, active compounds read low) of 0.979. For the same compound, the normalized growth (S. cerevisiae deletion strains, locus YNL307C, strain MCK1 (second series), active compounds read low) was 1.02, the normalized growth (S. cerevisiae deletion strains, locus YOL078W, strain AVO1, active compounds read low) was 0.978 and the normalized growth (S. cerevisiae deletion strains, locus YOL136C, strain PFK27, active compounds read low) was 1.02. The normalized growth (S. cerevisiae deletion strains, locus YOR061W, strain CKA2, active compounds read low) was 0.995, the normalized growth (S. cerevisiae deletion strains, locus YOR119C, strain RIO1, active compounds read low) was 1.04 and the normalized growth [7] was 1.03. The normalized growth (S. cerevisiae deletion strains, locus YOR329C, strain SCD5, active compounds read low) was 0.991, the normalized growth (S. cerevisiae deletion strains, locus YPL031C, strain PHO85, active compounds read low) was 0.998 and the normalized growth (S. cerevisiae deletion strains, locus YPL153C, strain RAD53, active compounds read low) was 0.988. For the same compound, the normalized growth (S. cerevisiae deletion strains, locus YPL204W, strain HRR25, active compounds read low) was 1, the normalized growth (S. cerevisiae deletion strains, locus YPL209C, strain IPL1, active compounds read low) was 0.984 and the normalized growth [8] was 0.995. For the same compound, the normalized growth (S. cerevisiae deletion strains, locus YPR025C, strain CCL1, active compounds read low) was 0.985, the normalized growth (S. cerevisiae deletion strains, locus YPR106W, strain ISR1, active compounds read low) was 0.994 and the normalized growth (S. cerevisiae deletion strains, locus YPR111W, strain DBF20, active compounds read low) was 0.978. The normalized growth (S. cerevisiae deletion strains, strain NNK1, active compounds read low) was 0.995 and the normalized growth (S. cerevisiae deletion strains, strain TSCII, active compounds read low) was 1.01.
